Source: PubChem BioAssay (Tox21)
Results filed as inconclusive are left out. Activity calls are given as the source filed them. Unless noted, calls follow the shape of the full dose curve.

Assays:
[1] = Nuclear factor erythroid 2-related factor 2/antioxidant responsive element (Nrf2/ARE) small molecule agonists: qHTS cell viability counter screen in human keratinocytes (AID 1919968; active = well fitted curve in the direction sought with a large enough effect in the repeat runs; an effect the other way counts as inactive or inconclusive; also: nearly all actives have a fitted effect of over 55% in size)
Outline: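 Seed 1,500 KeratinoSens cells per well, then incubate 5 h at 37 C/5% CO2. Add compounds in DMSO and incubate 23 h. Add CellTiter-Fluor, wait 1 h and read fluorescence.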

[2] = target: Gonadotropin-releasing hormone receptor (Homo sapiens) (UniProt P30968); assay: Human gonadotropin-releasing hormone receptor (GnRHR) small molecule agonists, calcium flux assay in GnRHR-HEK293 cells (AID 1920063); also: nearly all actives have a fitted effect of over 35% in size
Gonadotropin-releasing hormone receptor (Homo sapiens), sequence (P30968 whole entry, looked up): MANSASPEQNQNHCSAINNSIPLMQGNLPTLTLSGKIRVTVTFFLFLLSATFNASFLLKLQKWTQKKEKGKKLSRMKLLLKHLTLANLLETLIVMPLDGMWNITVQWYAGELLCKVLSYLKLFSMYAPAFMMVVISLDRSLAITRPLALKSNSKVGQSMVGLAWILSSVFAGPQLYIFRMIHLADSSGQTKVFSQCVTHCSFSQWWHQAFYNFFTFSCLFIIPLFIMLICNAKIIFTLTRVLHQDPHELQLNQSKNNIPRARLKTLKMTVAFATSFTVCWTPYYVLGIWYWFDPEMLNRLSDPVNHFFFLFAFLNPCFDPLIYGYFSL
Outline: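 Cells: HEK293 stably expressing human GnRHR. Steps: overnight (18 h) culture, 1 h calcium dye loading at 37 C, compound addition, kinetic fluorescence read at 480/540 nm. Each compound tested at 15 concentrations in triplicate.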

[3] = target: KiSS-1 receptor (Homo sapiens) (UniProt Q969F8); assay: Human kisspeptin (KISS1R) small molecule agonists, calcium flux assay in KISS1R-HEK293 cells (AID 1920064; active = well fitted curve in the direction sought with a large enough effect in the repeat runs; an effect the other way counts as inactive or inconclusive)
KiSS-1 receptor (Homo sapiens), sequence (Q969F8 whole entry, looked up): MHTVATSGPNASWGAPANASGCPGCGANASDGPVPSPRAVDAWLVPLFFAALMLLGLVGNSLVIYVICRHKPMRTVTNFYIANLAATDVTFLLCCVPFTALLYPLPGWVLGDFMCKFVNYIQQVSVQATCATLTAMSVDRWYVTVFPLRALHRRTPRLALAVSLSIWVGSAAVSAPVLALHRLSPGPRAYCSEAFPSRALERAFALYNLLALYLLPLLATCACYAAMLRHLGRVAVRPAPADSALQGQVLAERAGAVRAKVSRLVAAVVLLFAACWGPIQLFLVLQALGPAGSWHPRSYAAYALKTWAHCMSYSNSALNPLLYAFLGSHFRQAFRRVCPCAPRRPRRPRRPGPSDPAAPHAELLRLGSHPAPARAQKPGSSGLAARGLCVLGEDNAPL
Outline: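 Cells plated and incubated 18 h; dye added, 1 h at 37 C; compounds in DMSO pinned in; signal read at 480/540 nm every second for 3 min. Each compound tested at 15 concentrations in triplicate.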

[4] = G protein-coupled receptor (GPCR) small molecule agonists, calcium flux assay: HEK293 wild type cell line counter screen (AID 1920065)
Outline: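 Counter-screen of the Tox21 10K library for non-specific calcium release: dye-loaded cells received compounds in DMSO and were monitored by kinetic fluorescence (480/540 nm, 3 min). Fifteen concentrations, run in triplicate.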

[5] = p53 small molecule agonists, cell-based qHTS assay with human liver microsomes (AID 1963577)
Outline: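 p53RE-bla reporter cells were pre-incubated 5 h at 37 C, then treated with compounds plus human liver microsomes (0.5 mg/mL final) and NADPH (0.5 mg/mL final) for 16 h at 37 C. Beta-lactamase activity was read by LiveBLAzer fluorescence after 2 h at room temperature.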

[6] = p53 small molecule agonists, cell-based qHTS assay with rat liver microsomes (AID 1963578)
Outline: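 p53RE-bla cells were exposed to compounds together with rat liver microsomes (0.5 mg/mL final) and NADPH (0.5 mg/mL final) for 16 h at 37 C, then read by LiveBLAzer beta-lactamase fluorescence after 2 h at room temperature.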

[7] = p53 small molecule agonists, cell-based qHTS assay with human liver microsomes: qHTS cell viability counter screen (AID 1963579); also: nearly all actives have a fitted effect of over 45% in size
Outline: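 p53RE-bla cells (4,000/well) were pre-incubated 5 h at 37 C, then given compounds in DMSO plus human liver microsomes (0.5 mg/mL final) and NADPH (0.5 mg/mL final) for 16 h at 37 C. Viability was read by CellTiter-Glo luminescence.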

[8] = p53 small molecule agonists, cell-based qHTS assay: qHTS cell viability counter screen (AID 1963581); also: nearly all actives have a fitted effect of over 45% in size
Outline: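 Cells: HCT-116 with p53 response element-driven beta-lactamase. Treatment: 16 h, 37 C, compounds in DMSO. Read: CellTiter-Glo luminescence after 30 min RT.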

[9] = p53 small molecule agonists, cell-based qHTS assay (AID 1963582; active = well fitted activation curve with a large enough effect in the signal ratio in the repeat runs, not every such curve was filed as active; the % refers to the signal ratio)
Outline: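 Quantitative HTS in p53RE-bla cells: after a 5 h settling period, compounds delivered in DMSO were left on cells for 16 h at 37 C, and reporter induction was measured as fluorescence following 2 h substrate loading.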

[10] = target: 5-hydroxytryptamine receptor 2A (Homo sapiens) (UniProt P28223); assay: 5-hydroxytryptamine receptor 2A (HTR2A) small molecule antagonists, cell-based qHTS assay (AID 1963586); also: nearly all actives have a fitted effect of over 45% in size
5-hydroxytryptamine receptor 2A (Homo sapiens), sequence (P28223 whole entry, looked up): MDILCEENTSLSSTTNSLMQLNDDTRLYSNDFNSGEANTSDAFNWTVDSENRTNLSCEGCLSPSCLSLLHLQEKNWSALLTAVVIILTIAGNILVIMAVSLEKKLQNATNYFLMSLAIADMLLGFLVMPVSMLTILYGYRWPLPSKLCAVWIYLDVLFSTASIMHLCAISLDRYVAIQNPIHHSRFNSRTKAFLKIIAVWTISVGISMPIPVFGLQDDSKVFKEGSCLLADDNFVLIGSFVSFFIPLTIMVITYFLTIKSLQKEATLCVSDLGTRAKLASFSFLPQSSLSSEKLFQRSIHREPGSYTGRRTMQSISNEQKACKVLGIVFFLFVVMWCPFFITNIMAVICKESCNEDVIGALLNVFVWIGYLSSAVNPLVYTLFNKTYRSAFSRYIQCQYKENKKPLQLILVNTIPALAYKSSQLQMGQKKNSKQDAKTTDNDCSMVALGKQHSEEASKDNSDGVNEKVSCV
Outline: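 Antagonist-mode intracellular calcium assay: DOI (4 nM) added after 5 min compound pre-incubation at room temperature to dye-loaded HTR2A-CHO cells. Fluorescence followed for 3 min, sampled every second.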

[11] = target: 5-hydroxytryptamine receptor 2A (Homo sapiens) (UniProt P28223); assay: 5-hydroxytryptamine receptor 2A (HTR2A) small molecule agonists, cell-based qHTS assay (AID 1963587); also: nearly all actives have a fitted effect of over 30% in size
Outline: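 Kinetic calcium-flux fluorescence (2 min, 1 sec intervals) after compound addition in agonist mode. HTR2A-CHO cells were cultured 18 h, then dye-loaded 1 h at 37 C.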

[12] = target: Muscarinic acetylcholine receptor M1 (Homo sapiens) (UniProt P11229); assay: Cholinergic receptor muscarinic 1 (CHRM1) small molecule antagonists, cell-based qHTS assay (AID 1963588); also: nearly all actives have a fitted effect of over 40% in size
Muscarinic acetylcholine receptor M1 (Homo sapiens), sequence (P11229 whole entry, looked up): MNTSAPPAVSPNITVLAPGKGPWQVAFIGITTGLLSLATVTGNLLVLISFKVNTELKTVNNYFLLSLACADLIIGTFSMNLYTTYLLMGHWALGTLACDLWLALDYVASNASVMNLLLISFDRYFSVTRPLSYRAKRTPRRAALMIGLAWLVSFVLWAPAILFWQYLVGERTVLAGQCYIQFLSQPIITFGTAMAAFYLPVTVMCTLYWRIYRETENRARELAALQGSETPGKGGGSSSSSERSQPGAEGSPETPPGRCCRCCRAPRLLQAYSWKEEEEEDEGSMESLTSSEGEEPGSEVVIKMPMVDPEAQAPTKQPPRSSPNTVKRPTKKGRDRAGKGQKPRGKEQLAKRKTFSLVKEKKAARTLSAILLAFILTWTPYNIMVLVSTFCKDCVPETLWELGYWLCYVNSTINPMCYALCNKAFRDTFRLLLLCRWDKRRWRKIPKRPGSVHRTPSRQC
Outline: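 CHRM1-CHO calcium-flux assay, antagonist mode. Cells were seeded 18 h, dye-loaded 1 h at 37 C and given compound for 5 min at RT, then acetylcholine was added at 50nM. FDSS fluorescence was read 3 min; 15 concentrations, three runs.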

[13] = target: Muscarinic acetylcholine receptor M1 (Homo sapiens) (UniProt P11229); assay: Cholinergic receptor muscarinic 1 (CHRM1) small molecule agonists, cell-based qHTS assay (AID 1963589); also: nearly all actives have a fitted effect of over 35% in size
Outline: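 Agonist-mode qHTS in CHO cells stably carrying human muscarinic M1. Intracellular calcium is tracked by fluorescence every second after compound transfer; each compound runs at 15 concentrations in three independent runs.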

[14] = cAMP Responsive Elements (CRE) small molecule agonists, cell-based qHTS assay (AID 1963590)
Outline: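 Agonist mode qHTS in CRE-bla HEK 293T cells: compounds dosed from DMSO for 3 h at 37 C/5% CO2, followed by LiveBLAzer B/G FRET substrate for 2 h at room temperature.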

[15] = cAMP Responsive Elements (CRE) small molecule antagonists, cell-based qHTS assay (AID 1963591; active = well fitted inhibition curve with a large enough effect in the signal ratio in the repeat runs, not every such curve was filed as active; the % refers to the signal ratio)
Outline: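 Antagonist mode: test compounds are co-incubated with the adenylyl cyclase activator NKH477 (0.25 uM final) on CRE-bla HEK293T cells for 3 h at 37 °C, followed by LiveBLAzer substrate loading.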

[16] = target: Beta-2 adrenergic receptor (Homo sapiens) (UniProt P07550); assay: Adrenergic beta2 receptor (ADRB2) small molecule antagonists, cell-based qHTS assay (AID 1963592); also: series mostly up to about 92 µM; nearly all actives have a fitted effect of over 50% in size
Beta-2 adrenergic receptor (Homo sapiens), sequence (P07550 whole entry, looked up): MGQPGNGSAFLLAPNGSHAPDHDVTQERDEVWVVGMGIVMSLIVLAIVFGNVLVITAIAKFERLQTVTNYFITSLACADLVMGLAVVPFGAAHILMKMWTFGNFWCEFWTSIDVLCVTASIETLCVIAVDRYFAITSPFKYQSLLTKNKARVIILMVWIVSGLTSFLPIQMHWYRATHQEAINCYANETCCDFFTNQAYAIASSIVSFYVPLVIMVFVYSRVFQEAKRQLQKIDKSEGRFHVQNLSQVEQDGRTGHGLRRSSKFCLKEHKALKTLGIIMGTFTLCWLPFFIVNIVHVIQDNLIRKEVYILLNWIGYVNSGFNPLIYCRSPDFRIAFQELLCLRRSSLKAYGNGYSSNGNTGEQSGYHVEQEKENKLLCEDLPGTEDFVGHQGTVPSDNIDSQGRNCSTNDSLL
Outline: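 Cells (CHO, stable ADRB2 overexpression) incubated 18-20hr at 37C; compounds added from DMSO; agonist mix (1nM isoproterenol, 100uM IBMX, 25uM Ro-20-1724) added; 0.5hr RT; d2-cAMP and anti-cAMP-cryptate added; 1hr RT; 665/615 nm read.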

[17] = target: Beta-2 adrenergic receptor (Homo sapiens) (UniProt P07550); assay: Adrenergic beta2 receptor (ADRB2) small molecule agonists, cell-based qHTS assay (AID 1963593);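 also: CHO cells stably overexpressing human ADRB2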
Outline: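 CHO cells stably over-expressing ADRB2 were plated overnight at 37C, then dosed with compounds plus a stimulation mix containing 100uM IBMX and 25uM Ro-20-1724 for 0.5hr at room temperature. cAMP was measured by HTRF competition, 1hr.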

[18] = target: D(2) dopamine receptor (Homo sapiens) (UniProt P14416); assay: Dopamine D2 receptor (DRD2) small molecule agonists, cell-based qHTS assay (AID 1963594); also: nearly all actives have a fitted effect of over 35% in size
D(2) dopamine receptor (Homo sapiens), sequence (P14416 whole entry, looked up): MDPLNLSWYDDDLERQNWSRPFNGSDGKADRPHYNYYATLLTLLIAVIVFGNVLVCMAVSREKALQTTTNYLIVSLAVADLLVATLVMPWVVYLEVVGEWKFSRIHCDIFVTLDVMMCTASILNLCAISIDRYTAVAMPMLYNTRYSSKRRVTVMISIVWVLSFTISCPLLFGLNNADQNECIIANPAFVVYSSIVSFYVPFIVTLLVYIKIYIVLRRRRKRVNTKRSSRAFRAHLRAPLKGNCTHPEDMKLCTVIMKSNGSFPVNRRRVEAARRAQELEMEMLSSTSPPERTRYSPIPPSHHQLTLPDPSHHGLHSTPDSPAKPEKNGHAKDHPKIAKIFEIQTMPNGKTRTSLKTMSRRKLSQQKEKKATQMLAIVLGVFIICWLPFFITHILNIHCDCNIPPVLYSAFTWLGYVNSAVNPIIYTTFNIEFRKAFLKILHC
Outline: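 cAMP accumulation in DRD2-HEK293 cells measured by HTRF after 1 h detection; compounds added 10 min before NKH477 (200nM […]) forskolin-analogue stimulation, 30 min at room temperature, with Ro20-1724 present at 0.1 mM final.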

[19] = target: D(2) dopamine receptor (Homo sapiens) (UniProt P14416); assay: Dopamine D2 receptor (DRD2) small molecule antagonists, cell-based qHTS assay (AID 1963595; active = well fitted inhibition curve with a large enough effect in the signal ratio in the repeat runs, with a control signal flat; the % refers to the signal ratio)
Outline: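 HEK293 cells stably expressing DRD2, preincubated with 0.1 mM Ro20-1724 and compounds 10 min, were stimulated with 200 nM NKH477 plus 12 nM quinpirole for 30 min at room temperature; cAMP measured by HTRF (665/620 nm).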

[20] = p53 small molecule agonists, cell-based qHTS assay with rat liver microsomes: qHTS cell viability counter screen (AID 1963580); also: nearly all actives have a fitted effect of over 45% in size
Outline: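 HCT-116 p53RE-bla, 4,000 cells/well, 5 h pre-incubation; cpd + rat liver microsomes 0.5 mg/mL + NADPH 0.5 mg/mL (final); 16 h, 37 C; CellTiter-Glo, 30 min RT; luminescence.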

Measured: Potency

N#CS
not listed: [20]
inactive: all other assays above

S=C1NCCN1
not listed: [7] | [13] | [17]
inactive: all other assays above

CC[N+](CC)(CC)CC
not listed: [5] | [6] | [9] | [16]
inactive: all other assays above

CCCCCCCCCCCC(=O)O
not listed: [5] | [6] | [8] | [9]
inactive: all other assays above

c1ccc(OP(Oc2ccccc2)Oc2ccccc2)cc1
not listed: [7] | [13] | [18]
inactive: all other assays above

ClC1=C(Cl)[C@]2(Cl)[C@@H]3[C@@H](Cl)[C@H](Cl)C[C@@H]3[C@@]1(Cl)C2(Cl)Cl
not listed: [10] | [15] | [20]
inactive: all other assays above

N#Cc1ccncc1
not listed: [16] | [18] | [20]
inactive: all other assays above

CCCCCCn1cc[n+](C)c1
not listed: [5] | [6] | [9]
inactive: all other assays above
